HT1080-NT tox: qHTS for induction of synthetic lethality in tumor cells producing 2HG: qHTS for the HT-1080-NT fibrosarcoma cell line | AID 686970, 2013 | HT-1080-NT fibrosarcoma viability, CellTiter-Glo ATP luminescence, 48 h | actives 1.6% (n = 360,000) | Potency, µM (top dose mostly 46.1 µM), actives largely listed as cytotoxic;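 note: NT is the 2HG producing partner of a matched IDH1 knockdown line; nearly all actives have a fitted effect of over 55% in size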
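HT-1080-NT; 750 cells/well; 5% FBS RPMI; 48 h compound, 37 degrees C; CellTiter-Glo luminescence; curve fitting and curve-class assignment.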
ELG1 DNA repair: qHTS screen for small molecules that inhibit ELG1-dependent DNA repair in human embryonic kidney (HEK293T) cells expressing luciferase-tagged ELG1; HEK293T ELG1-luciferase reporter, luminescence, 16 h; DNA damage induced by 5-fluorouridine; Potency, µM (series often up to 46.1 µM), hits mostly inhibitors; actives 2.3% (n = 330,000); AID 504467, 2011; note: nearly all actives have a fitted effect of over 55% in size
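In this reporter screen, reduction of luminescence relative to DMSO vehicle indicated activity. Compounds and 5-fluorouridine were added together to 2,000 cells per well, incubated for 16 hr at 37 °C, then developed with ONE-Glo.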
TDP1 cell CPT: qHTS for Inhibitors of human tyrosyl-DNA phosphodiesterase 1 (TDP1): qHTS in cells in presence of CPT. chicken DT40 Tdp1-/-;hTDP1 cells + 20 nM CPT, ATP luminescence, 48 h. Potency, µM (doses to about 46.2 µM), hits mostly inhibitors. actives 12% (n = 420,000). AID 686979, 2013; note: nearly all actives have a fitted effect of over 55% in size
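Chicken DT40 Tdp1-/- cells stably complemented with human TDP1 were seeded at 400 cells/well in medium containing 20 nM camptothecin, exposed to pin-transferred compounds, and grown at 37 °C for at least 48 hr. Viability was read as ATP luminescence.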
IL1B secr inh: qHTS for Inhibitors of Inflammasome Signaling: IL-1-beta AlphaLISA Primary Screen | THP-1 LPS/ATP IL-1B secretion, AlphaLISA, 16 h; hits give low values | activity change, % at 57.5 µM | actives 4.7% (n = 360,000); in the data active = activity change below about -50%; inconclusive = mostly about -30% to -49%
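Secreted IL-1B measured by AlphaLISA bead assay after 16 h compound exposure of THP-1 cells; compounds (final up to 57.5 uM) added 1 h before LPS (250 ng/mL) and ATP (1.25 mM) stimulation; lower signal means less secretion.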
DT40 TDP1 no CPT: qHTS for Inhibitors of human tyrosyl-DNA phosphodiesterase 1 (TDP1): qHTS in cells in absence of CPT. DT40 Tdp1-/- hTDP1 cells, no CPT, ATP luminescence, 48 h. Potency, µM (doses to about 46.2 µM), hits mostly inhibitors. actives 15% (n = 420,000). AID 686978, 2013; note: nearly all actives have a fitted effect of over 55% in size
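Chicken DT40 Tdp1-/- cells complemented with human TDP1, screened without camptothecin (DMSO vehicle only), 400 cells/well. Compounds pin-transferred, cells incubated at 37 °C for at least 48 hr. Growth read as ATP-dependent luminescence (CellTiter-Glo, 30 min at RT).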
HT1080 IDH1KD tx: qHTS for induction of synthetic lethality in tumor cells producing 2HG: qHTS for the HT-1080-IDH1KD cell line; HT-1080 IDH1 knockdown viability, ATP luminescence, 48 h; Potency, µM (doses to about 46.1 µM), hits mostly cytotoxic; actives 2% (n = 360,000); AID 686971, 2013
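CellTiter-Glo luminescence after 48 h compound exposure at 37 degrees C of IDH1-knockdown HT-1080 cells in 5% FBS RPMI. %Activity scaled between DMSO wells and cell-free media wells, with curves fitted and assigned curve classes.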
Numbers stand for hits; 0 = inactive; ? = inconclusive; - = no result given. Rows were chosen to be rich in hits. Some 19% of all compounds tested hit in one or more screens of this group. Unless noted, calls come from the whole dose curve; as a rule, active = well fitted curve in the direction sought with a large enough effect; inconclusive = small, poorly fitted or top-dose-only effect, or another doubt; inactive = no such curve, though single readings can be large; an effect the other way counts as inactive or inconclusive.

SMILES	HT1080-NT tox	ELG1 DNA repair	TDP1 cell CPT	IL1B secr inh	DT40 TDP1 no CPT	HT1080 IDH1KD tx
CC1CC(C)CN(CCCNC(=O)C2CCN(c3nnc(-n4cccc4)s3)CC2)C1 (stereo unspecified)	0	?	0	?	0	0
CC(OC(=O)C1CCN(S(=O)(=O)c2ccc(C(C)(C)C)cc2)CC1)C(=O)N(C)C1CCCCC1 (stereo unspecified)	0	-	?	0	?	0
COc1cccc(Oc2nc(-c3ccncc3)nc3ccccc23)c1	0	0	15µM	?	?	0
CN(CC(=O)Nc1ccccc1C(F)(F)F)C(=O)c1ccccc1Sc1ccccc1C#N	0	0	0	0	?	0
COC(=O)c1ccc(C2C(C(=O)c3cc4ccccc4o3)=C(O)C(=O)N2c2cc(C)on2)cc1 (stereo unspecified)	0	0	0	0	0	0
Cc1cc(OI)c(C(C)C)cc1-c1cc(C(C)C)c(OI)cc1C	-	-	?	-	0	-
CN(C(=O)Cn1nc(Cc2cccnc2)c2ccccc2c1=O)c1cccc(C(F)(F)F)c1	-	-	0	-	0	-
O[Si](CCCN1CCCCC1)(c1ccc(F)cc1)C1CCCCC1 (stereo unspecified)	?	0	?	?	26µM	21µM
Cc1ccc(OCC(=O)Nc2cccc(S(=O)(=O)N3CCCCC3)c2)c([N+](=O)[O-])n1	0	0	?	0	?	0
O=C(CCS(=O)(=O)Cc1ccccc1)Nc1nc2c(s1)CCCC2	?	?	?	0	26µM	8.9µM
CC1CCCCN1C(=O)CN(C)S(=O)(=O)c1cccc2nsnc12 (stereo unspecified)	0	0	0	0	0	0
CCOC(=O)c1[nH]c2c(c1C)C(=O)CC(c1ccc(OC)c(OC)c1)C2 (stereo unspecified)	0	0	0	0	0	0
Cc1ccc(S(=O)(=O)N2C[C@]3(O)C[C@@H]4C(=O)N(c5ccccc5)C(=O)[C@@H]4C[C@]3(OC(=O)Nc3cccs3)C2)cc1	0	-	?	0	?	0
CCCC[C@@H]1CCCO[C@@](C(=O)NCc2ccccn2)(C(F)(F)F)C1	0	-	18.4µM	0	?	0
N#CC1c2ccccc2-c2ccccc2N1C(=O)c1ccccc1 (stereo unspecified)	?	-	5.8µM	0	5.8µM	9.2µM
COC(=O)Cc1c(C)c2ccc(OCC(=O)N(C)C3CCS(=O)(=O)C3)cc2oc1=O (stereo unspecified)	0	0	0	0	0	0
COc1ccccc1CN(C)CC(=O)Nc1cccc(S(=O)(=O)N2CCCCC2)c1	0	?	16µM	0	23µM	0
Cc1ccc(-c2nc(NC(=O)c3nn(C)cc3[N+](=O)[O-])sc2C)cc1	5.8µM	16.4µM	?	-111.1	0	11.6µM
CCOC(=O)c1cc(-c2ccccc2)n(CC(=O)Nc2cc(OC)cc(OC)c2)c1C	0	0	21µM	0	16µM	0
CC(C)C(C(=O)Nc1nccs1)c1ccc(Cl)cc1 (stereo unspecified)	?	0	?	0	?	10.3µM
O=C(Nc1ccc(Cl)cc1)Nc1ccon1	0	0	18µM	0	15µM	0
O=C(Nc1cccc(C(F)(F)F)c1)c1cc2nc(-c3ccccc3)cc(C(F)(F)F)n2n1	-	-	0	-	0	-
COc1cc(/C=C(\C#N)C(=O)NCc2ccccc2)ccc1OCc1ccc(C(=O)O)cc1	0	?	?	0	?	0

From PubChem
